From PubChem BioAssay AID1159580 (chemical genetic matrix, 2015)
Where “and” joins values, the source holds several entries; their conditions need not be identical. Equal entries are not always repeated. In all, about 5,500 compounds went through this assay and about 2,000 (36%) were called active. Roughly 18% stayed inconclusive and do not appear here. Cut-off read from the data, not from the text of the source: active = normalized growth mostly below about 0.91 (no sharp cut-off); inconclusive = no clear call, values can overlap the other calls; inactive = mostly above about 0.92. This is one part of the list.

Assay: chemical genetic growth profiling, strain panel (AID 1159580);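 note: tested at 20 µM; growth read once vehicle control cultures reached saturation at 30 °C; 1 = growth at the plate median or of vehicle wells; lower values mean less growth of the strain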
Conditions: S. cerevisiae deletion strains, growth OD

Measured: normalized growth

Cc1cn([C@H]2C[C@H](N=[N+]=[N-])[C@@H](CO)O2)c(=O)[nH]c1=O
inactive: locus YAL013W, strain DEP1, active compounds read low 1.01 | locus YAL021C, strain ccr4, active compounds read low 0.993 | locus YAL026C, strain drs2, active compounds read low 0.995 | locus YAL030W, strain snc1, active compounds read low 1 | locus YBL061C, strain skt5, active compounds read low 1 | locus YBR009C, strain hhf1, active compounds read low 1.02 | locus YBR021W, strain FUR4, active compounds read low 0.998 | locus YBR023C, strain chs3, active compounds read low 1 | locus YBR171W, strain sec66, active compounds read low 0.996 | locus YBR229C, strain ROT2, active compounds read low 1.01 | locus YBR231C, strain swc5, active compounds read low 1 | locus YBR279W, strain paf1, active compounds read low 0.979 | locus YCL011C, strain gbp2, active compounds read low 1.02 | locus YCL016C, strain dcc1, active compounds read low 0.965 | locus YCL029C, strain bik1, active compounds read low 1.01 | locus YCL069W, strain vba3, active compounds read low 0.99 | locus YCR088W, strain abp1, active compounds read low 0.995 | locus YDL005C, strain med2, active compounds read low 1 | locus YDL035C, strain GPR1, active compounds read low 1.01 | locus YDL040C, strain nat1, active compounds read low 0.994 | locus YDL074C, strain BRE1, active compounds read low 1.02 | locus YDL101C, strain DUN1, active compounds read low 1.01 | locus YDL134C, strain PPH21, active compounds read low 1 | locus YDL185W, strain tfp1, active compounds read low 1.01 | locus YDL192W, strain arf1, active compounds read low 1.01 | locus YDR001C, strain nth1, active compounds read low 0.994 | locus YDR069C, strain doa4, active compounds read low 1.01 | locus YDR101C, strain arx1, active compounds read low 1.02 | locus YDR137W, strain rgp1, active compounds read low 0.966 | locus YDR150W, strain NUM1, active compounds read low 1 | locus YDR159W, strain sac3, active compounds read low 0.971 | locus YDR162C, strain NBP2, active compounds read low 1 | locus YDR195W, strain ref2 0.983 | locus YDR297W, strain sur2, active compounds read low 1.02 | locus YDR318W, strain mcm21, active compounds read low 1 | locus YDR334W, strain swr1, active compounds read low 1.01 | locus YDR335W, strain msn5, active compounds read low 0.984 | locus YDR388W, active compounds read low 1 | locus YDR392W, strain spt3, active compounds read low 0.924 | locus YDR502C, strain sam2, active compounds read low 1.02 | locus YEL003W, strain gim4, active compounds read low 1.01 | locus YEL037C, strain rad23, active compounds read low 1 | locus YEL061C, strain CIN8 (second series), active compounds read low 0.999 | locus YEL061C, strain CIN8, active compounds read low 1 | locus YER015W, strain faa2, active compounds read low 0.997 | locus YER016W, strain bim1, active compounds read low 0.991 | locus YER110C, active compounds read low 1.02 | locus YER111C, strain swi4, active compounds read low 0.976 | locus YER155C, strain BEM2 (second series), active compounds read low 1 | locus YER155C, strain BEM2, active compounds read low 0.988 | locus YER167W, strain BCK2, active compounds read low 0.998 | locus YFR010W, strain ubp6, active compounds read low 1.01 | locus YGL078C, strain dbp3, active compounds read low 1.01 | locus YGL086W, strain mad1, active compounds read low 1 | locus YGL167C, strain pmr1, active compounds read low 1 | locus YGL173C, strain kem1, active compounds read low 1.01 | locus YGL227W, strain vid30, active compounds read low 0.996 | locus YGL240W, strain doc1, active compounds read low 1 | locus YGL248W, strain PDE1, active compounds read low 1.01 | locus YGL253W, strain hxk2, active compounds read low 0.981 | locus YGR078C, strain PAC10, active compounds read low 1.01 | locus YGR135W, strain pre9, active compounds read low 1.01 | locus YGR229C, strain SMI1, active compounds read low 1.01 | locus YGR252W, strain gcn5, active compounds read low 1.05 | locus YHR013C, strain ard1, active compounds read low 0.969 | locus YHR027C, strain rpn1, active compounds read low 1.03 | locus YHR030C, strain SLT2, active compounds read low 1 and 0.984 | locus YHR079C, strain IRE1 (second series), active compounds read low 0.998 | locus YHR079C, strain IRE1, active compounds read low 0.966 | locus YHR094C, strain hxt1, active compounds read low 1.01 | locus YHR129C, strain ARP1, active compounds read low 1 | locus YHR142W, strain chs7, active compounds read low 0.972 | locus YHR200W, strain rpn10, active compounds read low 1.01 | locus YIL066C, strain RNR3, active compounds read low 1.01 | locus YIL073C, strain SPO22, active compounds read low 1.05 | locus YIL125W, strain kgd1, active compounds read low 1.01 | locus YIR030C, strain dcg1, active compounds read low 1 | locus YJL092W, strain hpr5, active compounds read low 1.01 | locus YJL095W, strain BCK1 (second series), active compounds read low 1.01 | locus YJL095W, strain BCK1, active compounds read low 1.01 and 0.973 | locus YJL115W, strain asf1, active compounds read low 1 | locus YJL129C, strain trk1, active compounds read low 0.948 | locus YJL134W, strain LCB3, active compounds read low 0.999 | locus YJL154C, strain vps35, active compounds read low 0.998 | locus YJL164C, strain tpk1, active compounds read low 0.981 | locus YJL166W, strain qcr8, active compounds read low 1.03 | locus YJL168C, strain set2, active compounds read low 0.999 | locus YJL187C, strain SWE1 (second series), active compounds read low 1.01 | locus YJL187C, strain SWE1, active compounds read low 1.01 | locus YJR043C, strain POL32, active compounds read low 1.02
